ChEMBL document CHEMBL1201862, “PubChem BioAssay data set” (2004)
Out of some 400,000 compounds screened, about 2,100 (0.53%) were called active. Another 14% or so got no clear call; they are omitted. No rule for the calls is given here. What follows is part of a selection rich in actives, with near analogues and random picks from the rest.

What follows are compounds tested against Ataxin-2 (Homo sapiens) (UniProt Q99700) (assay: qHTS for Inhibitors of ATXN expression.).
Assay type: functional

Ataxin-2 (Homo sapiens), sequence (Q99700 whole entry): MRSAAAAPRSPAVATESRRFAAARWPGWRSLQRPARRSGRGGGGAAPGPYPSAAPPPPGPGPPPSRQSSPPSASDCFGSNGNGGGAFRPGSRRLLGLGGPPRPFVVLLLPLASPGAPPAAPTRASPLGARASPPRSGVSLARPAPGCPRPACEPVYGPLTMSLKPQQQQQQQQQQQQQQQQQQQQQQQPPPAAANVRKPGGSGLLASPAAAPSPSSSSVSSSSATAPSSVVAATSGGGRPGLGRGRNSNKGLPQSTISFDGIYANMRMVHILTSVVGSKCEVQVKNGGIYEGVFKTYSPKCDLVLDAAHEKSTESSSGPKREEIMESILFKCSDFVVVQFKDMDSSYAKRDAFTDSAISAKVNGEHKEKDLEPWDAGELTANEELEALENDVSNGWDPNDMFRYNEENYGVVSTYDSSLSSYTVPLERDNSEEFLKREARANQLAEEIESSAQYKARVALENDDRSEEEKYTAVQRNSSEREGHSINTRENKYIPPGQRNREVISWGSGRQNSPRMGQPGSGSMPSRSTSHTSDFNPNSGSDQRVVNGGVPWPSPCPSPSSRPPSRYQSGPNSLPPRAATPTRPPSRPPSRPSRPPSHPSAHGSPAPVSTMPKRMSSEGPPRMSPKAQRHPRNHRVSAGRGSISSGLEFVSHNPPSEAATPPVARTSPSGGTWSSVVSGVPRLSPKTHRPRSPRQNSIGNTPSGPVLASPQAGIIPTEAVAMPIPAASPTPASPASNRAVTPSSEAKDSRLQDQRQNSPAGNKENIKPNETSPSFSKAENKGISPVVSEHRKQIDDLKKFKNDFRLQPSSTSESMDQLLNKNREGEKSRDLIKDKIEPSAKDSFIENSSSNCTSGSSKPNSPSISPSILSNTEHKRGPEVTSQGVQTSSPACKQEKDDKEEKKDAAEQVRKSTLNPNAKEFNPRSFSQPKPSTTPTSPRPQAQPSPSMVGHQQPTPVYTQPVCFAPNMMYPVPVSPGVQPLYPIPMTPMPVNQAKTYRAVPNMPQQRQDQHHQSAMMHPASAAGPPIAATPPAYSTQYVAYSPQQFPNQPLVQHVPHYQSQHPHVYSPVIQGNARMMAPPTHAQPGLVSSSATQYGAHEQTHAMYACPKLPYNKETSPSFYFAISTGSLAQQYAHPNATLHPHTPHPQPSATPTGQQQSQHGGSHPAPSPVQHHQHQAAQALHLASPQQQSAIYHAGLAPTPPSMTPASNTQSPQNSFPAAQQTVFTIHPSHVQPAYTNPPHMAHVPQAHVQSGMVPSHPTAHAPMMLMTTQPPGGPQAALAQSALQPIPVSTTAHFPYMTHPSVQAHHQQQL

Row | SMILES | Potency
1 | O=c1oc2ccc3ccccc3c2cc1-c1nc2ccccc2o1 | inactive
2 | COCCC(=O)NCC1Cc2cc(Cl)cc(-c3ccc4[nH]ccc4c3)c2O1 (configuration not stated) | inactive
3 | CSc1nc(N2CCN(c3ccccc3Cl)CC2)c2ccccc2n1 | inactive
4 | C#CCN(C[C@H]1[C@H](OC(=O)NC2CCCC2)[C@H](OC(=O)NC2CCCC2)C[C@@H](C(=O)OC)[C@H]1C(=O)OC)S(=O)(=O)c1ccc(C)cc1 | 39.8 µM (active)
5 | Oc1ccc2ccccc2c1N=Nc1ccccn1 | 14.1 µM (active)
6 | COc1cccc(-c2nn(-c3ccccc3)cc2CN(C)Cc2c(C)nc3ccccn23)c1 | 39.8 µM (active)
7 | Cc1ccc(C)c(Sc2ccc(S(=O)(=O)Nc3ccc(C(=O)O)cc3)cc2)c1 | inactive
8 | COc1cccc(-c2ccc3c(N)c(C(=O)Nc4cc(C(F)(F)F)ccc4OC)sc3n2)c1 | inactive
9 | CC(=O)Nc1cccc(C(=O)/C=C/c2ccc(Br)cc2)c1 | 20 µM (active)
10 | COc1ccc(CN=C(Nc2ccccc2)SC2CC(=O)NC2=O)cc1 (configuration not stated) | inactive
11 | CN(C)CC1CC/C(=C\c2ccc(O)cc2)C1=O (configuration not stated) | 39.8 µM (active)
12 | Cc1noc(C)c1-c1nnc(-c2ccc(OC(F)(F)F)cc2)o1 | inactive
13 | COCC(=O)OC1CCn2c1nc1c2C(=O)C(C)=C(NC(C)=O)C1=O (configuration not stated) | 10 µM (active)
14 | CCN(CC)c1cc(C)c2cc(NC(=O)c3cccc(F)c3)ccc2n1 | 39.8 µM (active)
15 | COc1ccc(OC)c(N/C=C/C(=O)c2ccc(OC)c(OC)c2)c1 | inactive
16 | CCOc1ccc(C(=O)C2CCN(C(=O)c3ccc([N+](=O)[O-])cc3)CC2)cc1 | inactive
17 | O=C1N/C(=C/c2cccn2-c2ccc(F)cc2)C(=O)N1Cc1ccccc1 | inactive
18 | CC(C)C(=O)NC(Nc1cc(C(F)(F)F)ccc1Cl)C(Cl)(Cl)Cl (configuration not stated) | inactive
19 | Cc1cc(N2CCOCC2)ccc1/C=C1/SC(=O)NC1=O | inactive

Row | SMILES | Potency
20 | Cc1nc(Nc2cccc(Cl)c2)c2oc3ccccc3c2n1 | inactive
21 | O=C1OCCN1C(=O)[C@H]1[C@H](c2ccccc2)C(c2ccc(F)cc2)=NN1c1ccc(Br)cc1 | inactive
22 | Nc1[nH]cnc2c(C3OC(CO)C(O)C3O)cnc1-2 (configuration not stated) | 0.299 µM (active)
23 | CN1CCc2c(sc3c2C(=O)NC(c2ccc(-c4cccc(Cl)c4)o2)N3)C1 (configuration not stated) | inactive
24 | O=C(NCc1ccc(Cl)c(Cl)c1)C1CCCC1 | inactive
25 | COc1ccc(Nc2cc(C)c3cc(NC(=O)c4cc(OC)cc(OC)c4)ccc3n2)cc1 | inactive
26 | CC1=CC(=O)C(Sc2ccc(C)cc2)=CC1=O | inactive
27 | CCN/N=C(\Cc1nc2ccccc2[nH]1)c1ccccc1 | inactive
28 | COC(=O)CN1C(=O)N/C(=C/c2cc(Cl)c(OC)c(OC)c2)C1=O | inactive
29 | COCCNC(=O)/C(C#N)=C1\N=C(NC(=O)c2ccco2)c2ccccc21 | inactive
30 | CCOc1ccc(CCNC(=O)C2CC(=O)N(Cc3ccc(OC)cc3)C2)cc1OCC (configuration not stated) | inactive
31 | COC(=O)c1c(NC(=O)c2ccc(S(=O)(=O)N(C)C3CCCCC3)cc2)sc2c1CCN(C)C2 | inactive
32 | O=c1[nH]c(=O)n(-c2cc(Br)c(O)c(Br)c2)cc1Br | inactive
33 | CC(C)c1ccc2nc3sc(C(=O)N4CCc5ccccc5C4)c(N)c3cc2c1 | inactive
34 | COc1cccc(C(=O)Oc2ccc3ccc(=O)oc3c2)c1 | inactive
35 | CCC1CN(C(=O)NCc2ccc(F)cc2)c2ccccc2O1 (configuration not stated) | inactive
36 | O=c1c(Cl)c(Cl)cnn1Cc1nnc(-c2ccccc2Br)o1 | 39.8 µM (active)
37 | C=CCC[C@H](Cc1ccc(F)cc1)C(=O)OC[C@H](Cc1c[nH]c2ccccc12)NC(=O)[C@@H](CC=C)CC(=O)NCCO | 28.2 µM (active)
38 | NC(=O)C[n+]1ccc(C=NO)cc1 | inactive

Row | SMILES | Potency
39 | Cc1ccc2nc(N(CCCN(C)C)C(=O)c3ccc4c(c3)CCCC4)sc2c1 | 39.8 µM (active)
40 | CC(=O)N1CCCc2cc(S(=O)(=O)N3CCCC(C(=O)N4CCN(c5cccc(Cl)c5)CC4)C3)ccc21 (configuration not stated) | 39.8 µM (active)
41 | CN(C)/C=N/c1nc2nccc(-c3ccccn3)n2n1 | inactive
42 | CS(=O)(=O)c1ccc(Cl)c(NC(=O)CSc2n[nH]c(-c3cccs3)n2)c1 | inactive
43 | Clc1cccc(N2CCN(c3ncnc4c3nc3n4CCCCC3)CC2)c1 | 14.1 µM (active)
44 | O=C(Nc1ccn(CCCN2CCN(Cc3cccc4ccccc34)CC2)c(=O)n1)OCc1ccccc1 | 14.1 µM (active)
45 | O=C(/C=C\Nc1ccccc1Br)c1ccc2c(c1)OCO2 | inactive
46 | Cc1c(-c2ccc(Cl)cc2)c(=O)oc2c(CN3CCN(CCO)CC3)c(O)ccc12 | inactive
47 | CCCCCCN1C[C@H](n2cc(-c3ccc(F)cc3)nn2)[C@@H](O)C[C@@H]1c1ccc(Cl)cc1 | 22.4 µM (active)
48 | CCOc1ccc2nc(NCCCNS(=O)(=O)c3ccc(C)cc3)c(C#N)cc2c1 | inactive
49 | CC1CCN(c2nc(Cl)nc(Nc3ccc([N+](=O)[O-])cc3)n2)CC1 | 39.8 µM (active)
50 | CCOc1cc(C2NN=C(c3ccc(C)cc3)S2)ccc1O (configuration not stated) | inactive
51 | CN(C(=O)COC(=O)c1nnc(O)c2ccccc12)c1ccccc1 | inactive
52 | CN1CCN(/N=C/c2ccc(N(c3ccccc3)c3ccccc3)cc2)CC1 | 31.6 µM (active)
53 | CCCCCCCCN1C(=O)[C@H](CC(=O)N2CCN(C(=O)c3ccco3)CC2)C[C@@]2(C(=O)OCC)CCCC=C12 | 14.1 µM (active)
54 | COc1ccc2nc(O)c(C(=O)O)cc2c1 | inactive
55 | N#Cc1nc(/C=C/c2ccccc2)oc1NCCCN1CCOCC1 | inactive
56 | O=C1C=C(c2c(O)ccc3ccccc23)c2ccccc2C1=O | 35.5 µM (active)
57 | CCOc1ccc(-c2oc3ccc(C)cc3c(=O)c2O)cc1 | inactive
